Results from ChEMBL document CHEMBL4513216, “Probing the Open Global Health Chemical Diversity Library for Multistage-Active Starting Points for Next-Generation Antimalarials” (ACS Infect Dis, 2020).
In all, about 69,000 compounds went through this assay and about 8,600 (12%) showed an effect of 50% or more. Many of the other results were omitted from the sample, so strong results are more common in it than they were.

System: Plasmodium berghei
Test: Screen against P. berghei liver stage (PbLuc), transformed with Luciferase, at 10uM
Type: functional, HepG2
Details: tested at 10 uM

| Compound | INHIBITION [%] |
| --- | --- |
| CCc1nc2c(s1)C(N(C)C(=O)c1csnn1)CCC2 (configuration not stated) | 68 |
| CCCS(=O)(=O)CCN1CCN(C(C#N)c2ccccc2)CC1 (configuration not stated) | -4.93 |
| CC(C)C(C(=O)N1CCCN(Cc2nccn2C)CC1)N1CCCC1 (configuration not stated) | 11.6 |
| Cn1cnc2c1CCN(Cc1nc(COc3ccc(F)cc3)no1)C2 | 53.8 |
| CC(C)(C)c1cnc(CN2CCC[C@H]2CO)o1 | 34.1 |
| CN(Cc1cnn(C)c1)C(=O)CCS(=O)(=O)c1ccc2c(c1)OCCO2 | 38 |
| CCN1CCN(c2nc(O)cc(Cc3ccccc3F)n2)CC1 | 10.9 |
| CC(=O)N1CCCC1c1ccc(C(=O)N2CCOCC2)s1 (configuration not stated) | 21.7 |
| Cc1ccc(NC2CCN(C(=O)c3cccc4c3ccn4C)CC2)nn1 | 31.2 |
| CN1CC[C@@H]2[C@@H]1CCN2Cc1ccc2c(c1)OCO2 | 35.8 |
| COCc1cccc(CNC(=O)CNc2ccccc2C(C)=O)c1 | 11.4 |
| O=C(CCNC(=O)c1ccoc1)Nc1cccc(F)c1 | -4.82 |
| CCn1cc(S(=O)(=O)N2CCCCCC2c2cc(C)no2)cn1 (configuration not stated) | -7.66 |
| CN(CCCc1cnn(C)c1)C(=O)C1CCC(=O)N(C2CCCC2)C1 (configuration not stated) | -7.85 |
| CNc1nc2cn(CCc3ccc(F)cc3)c(=O)c-2c[nH]1 | 45.8 |
| CN1CCO[C@@H]2CN(C(=O)NCc3ccccc3)CC[C@@H]2C1 | 16.8 |
| CCn1cc(CN2CCCN(C(=O)c3ccoc3)CC2)cn1 | 41.2 |
| O=C(CCn1cccn1)N1CCC(c2nnc(-c3ccccn3)o2)CC1 | 44.9 |
| CN(C)S(=O)(=O)N1CC[C@]2(O)CCN(c3cc(C#N)ccn3)C[C@@H]2C1 | 36.5 |
| CN1CCN(c2ccc(NC(=O)c3cccs3)c(C(F)(F)F)c2)CC1 | -29 |
| CCOc1nnc(CN2CCCC(c3nc4ccccc4[nH]3)C2)s1 (configuration not stated) | 22.8 |
| CN(C(=O)C1CCCC1)C(c1cccc(F)c1)c1ccccn1 (configuration not stated) | 5.7 |

| Compound | INHIBITION [%] |
| --- | --- |
| Cc1noc(C)c1CN(C)c1ncnc2onc(C)c12 | 74.7 |
| CNc1ncc(CN(C)C(=O)c2cccc(-n3cnnc3)c2)cn1 | 28.5 |
| CN(C)CCN1CCN(C(=O)c2ccn(C)c(=O)c2)CC1 | -7.31 |
| CCCN(CC)c1ccc(C(=O)N2CCCC2c2cnn(C)c2)cn1 (configuration not stated) | 22.3 |
| CCn1c(Cn2cncn2)nnc1C1CCN(CC2[C@H]3CNC[C@@H]23)CC1 (some centres not stated) | 57.1 |
| COc1cccc(-n2cc(-c3ccnc(NC(CO)C(C)C)n3)cn2)c1 (configuration not stated) | -40.6 |
| O=C(CC1CC1)NCc1cn2c(n1)CN(Cc1cccnc1)CC2 | 33.4 |
| CC(=O)c1cc2ncc(C(=O)NC3CCCCC3)cc2[nH]1 | -25.1 |
| CN(C)C(=O)N1CC(C(=O)NCC2CC2)C2(CCOCC2)C1 (configuration not stated) | 36.7 |
| Cc1cc(C2CCC2)nc(N2CCC3(CCNC(=O)CC3)CC2)n1 | -32.5 |
| CNC(=O)c1ccc(CN(C(C)C)C(C)C)o1 | 47.9 |
| Cc1ccnc(C(Nc2nccc(-c3ccc(C)nc3C)n2)C2CC2)c1 (configuration not stated) | 41.3 |
| CCN(CC)Cc1ccc(C(=O)N2CCCC2Cn2cccn2)cc1 (configuration not stated) | 56.85 |
| CCOCC(=O)N1CSCC1C(=O)N(C)Cc1ccco1 (configuration not stated) | 17.5 |
| O=c1c(NCCc2ccc(O)cc2)c(NCc2ccncc2)c1=O | 32.1 |
| CC(C)c1nnc(NC(=O)NC2CCN(Cc3ccccc3)C2)s1 (configuration not stated) | -15.05 |
| Cc1ccc(C(=O)Nc2ccc(OC3CCN(C)CC3)cc2)c(C)c1 | 47 |
| Cc1ccc(S(=O)(=O)Nc2ccc(=O)n(C)c2)c(Br)c1 | 77 |
| Clc1ccccc1OCCc1cc(C2CCNC2)n[nH]1 (configuration not stated) | -57.4 |
| CC(C)c1nc(CN(C)C2CCN(CCNS(C)(=O)=O)C2)no1 (configuration not stated) | 53.3 |
| CC(C)=CCCC1(C)CCC(=O)N(CCNc2nc(C)cc(=O)[nH]2)C1 (configuration not stated) | 18.5 |
| CC(=O)N1CCN(Cc2coc(-c3cccc(F)c3)n2)CC1 | -14.7 |

| Compound | INHIBITION [%] |
| --- | --- |
| CC(C)NC(=O)C1CN(Cc2ccsc2)Cc2ccnn2C1 (configuration not stated) | 37.9 |
| CCn1c(SCC(=O)N2CCCC2)nc2cc(C)[nH]c2c1=O | 40 |
| CS(=O)(=O)c1cncnc1C1CCCN(C(=O)Nc2ccccc2F)C1 (configuration not stated) | -8.76 |
| CC(C)CN1C(=O)C2(CCN(Cc3ccsc3)C2)c2ccccc21 (configuration not stated) | 32.2 |
| COc1ccc(CN2CCC[C@@H]3CN(C(=O)c4ccco4)C[C@@H]32)cc1 | 29 |
| CC(=O)N1CCCCC12CCCN(Cc1ccco1)C2 (configuration not stated) | 28.4 |
| c1cnc2c(c1)cc([C@H]1CCCO1)n2CCN1CCOCC1 | 30.1 |
| CC(=O)Nc1nc(CN2CCOC(Cn3nc(C)cc3C)C2)cs1 (configuration not stated) | 15.6 |
| CC(C)Sc1ccc(C(C)NC(=O)CNS(C)(=O)=O)cc1 (configuration not stated) | 38 |
| CN1CCN(C2COC3(CCN(Cc4cccs4)CC3)C2)CC1 (configuration not stated) | 1.94 |
| CC1CCN(CCCNS(=O)(=O)Cc2ccccc2F)CC1 | 26.9 |
| O=C(NCC(c1cccs1)N1CCOCC1)c1ccc(F)cc1Cl (configuration not stated) | -14.5 |
| CCCS(=O)(=O)N1C[C@@H]2CN(Cc3ccoc3)CCO[C@@H]2C1 | -58.9 |
| COc1cccc(-c2ncc(CN3CC[C@H](CO)[C@@H](O)C3)s2)c1 | 15.7 |
| CC(C)n1cnnc1CCNCc1cn(CCC(N)=O)c2ccccc12 | 6.94 |
| CC(C)Nc1nc(N2CCCC2)nc2c1CN(C(C)C)CC2 | 61.8 |
| Cc1nn(CC(C)C)c(C)c1CC(=O)N1CCCC(NS(C)(=O)=O)C1 (configuration not stated) | 17.1 |
| Cc1cccnc1CN1CCN(c2noc(-c3ccccc3)n2)CC1 | -13.2 |
| CNC(=O)COC(=O)c1cccc(-n2ccc(C(F)(F)F)n2)c1 | 40.6 |
| CC(C)c1cc(N2CCC(N)CC2)n2nccc2n1 | -6.53 |
| Cc1cccc(OCCSCCn2nc3ccccn3c2=O)c1 | 22 |
| CCOc1ccccc1OC1CCN(C(=O)c2cnns2)CC1 | 44.1 |

| Compound | INHIBITION [%] |
| --- | --- |
| Cc1noc(C)c1C(=O)N1CCCCC1c1cc(C)n2ccnc2n1 (configuration not stated) | 30.4 |
| Cc1cnn(CC2CCCN2Cc2c(C)noc2C)c1 (configuration not stated) | 5.983 |
| O=C(O)CCn1ccc2c(nnc3c(-c4ccc(F)cc4)cnn32)c1=O | 63.6 |
| O=C(O)Cc1cccc(-n2ccnc2-c2ccc(Cl)s2)c1 | 53.3 |
| Cc1nc(CO[C@@H]2CN(Cc3ccc(F)cc3)[C@@H]3COC[C@@H]32)cs1 | 23.6 |
| Cc1cnn(CCNCC(O)COc2cccc(C(F)(F)F)c2)c1 (configuration not stated) | 37.4 |
| Cn1cc(I)c(C(=O)NC2CCCCC2)n1 | 25.4 |
| CCOc1ccc2cc(C(=O)NCCC(=O)N(C)C)[nH]c2c1 | -5.22 |
| COCCN1CCO[C@@H]2CN(C(=O)COc3ccc(C)cc3)C[C@@H]2C1 | 37.9 |
| CCN1CCN(c2ncc(-c3cc(C)no3)c(-c3ccc(C)s3)n2)CC1 | 57.4 |
| Cc1cc(C)c(CNC(=O)NCC2CCCOC2)c(=O)[nH]1 (configuration not stated) | 27.5 |
| CNC(=O)CC1CC2(CCN(S(C)(=O)=O)CC2)c2ccccc21 (configuration not stated) | 6.66 |
| OCCOc1ccc(NCc2cccnc2)cn1 | 59.5 |
| Cc1cncc(C(=O)N2CCCC(O)(CN(C)C)CC2)c1 (configuration not stated) | -5.78 |
| CCOC(=O)C1=NOC(Cc2cc(OC)c3c(c2)OCO3)C1 (configuration not stated) | 60 |
| CCc1nn(-c2cc(Oc3cc(C)ccc3C)nc(C)n2)c(N)c1C#N | 64.9 |
| CN(C)CCn1c2c(ccc1=O)CC(NC(=O)NC1CCCC1)CC2 (configuration not stated) | 39.5 |
| COc1cccc(-c2cc(C(=O)NCCn3nc(C)nc3C)[nH]n2)c1 | -13.6 |
| CO[C@@H]1c2ccccc2C2(CCN(C(=O)CNS(C)(=O)=O)CC2)[C@H]1O | -6.61 |
| CC(C)Oc1ccc(CNC(=O)CN(C)S(C)(=O)=O)cc1F | 13.375 |
| Cc1ccccc1NC(=O)NCC(C)(O)c1cccs1 (configuration not stated) | 48.8 |
| CN1CCN(CC2CCN(C(=O)CCC3CCCCC3)CC2)CC1 | 21 |

| Compound | INHIBITION [%] |
| --- | --- |
| CNc1nc(C(=O)N2CCCC(CO)(CCCOC)C2)cs1 (configuration not stated) | 58.6 |
| Cc1nnc(C(C)N2CCc3[nH]c4ccc(Cl)cc4c3C2)o1 (configuration not stated) | 61.3 |
| Cc1ccc(NC2CCN(C(=O)c3cccc4[nH]ncc34)CC2)nn1 | 55.4 |
| CC(C)CN1CC[C@@H]2[C@@H]1CCN2C(=O)N(C)C | 3.88 |
| CN(Cc1nnc(C2CC2)n1C)C(=O)c1ccnc(OC2CCC2)c1 | -13.4 |
| CCc1noc(C(C)N2CCN(c3ccc(C#N)cn3)CC2)n1 (configuration not stated) | -25.3 |
| Cc1ccc(F)c(C(=O)NC2CCC(N3C(=O)CCC3=O)CC2)c1 (configuration not stated) | -35 |
| Cc1noc(C)c1CN1CCc2ncc(Cn3cccn3)n2CC1 | 26 |
| Cc1cc(CN2C[C@@H]3COC[C@]3(CNC(=O)N3CCCC3)C2)no1 | 70.7 |
| COc1ccc2[nH]c3c(N(C)CC4OCCO4)ncnc3c2c1 | -112 |
| Cc1nc(C)n(CC2CCCN2Cc2nc3ccccc3s2)n1 (configuration not stated) | 33.8 |
| Cc1sc(C(=O)O)cc1S(=O)(=O)Nc1c(F)cccc1-n1cccn1 | -28.8 |
| OCc1cc2ccccc2nc1NCC1(O)CCC1 | 58.2 |
| Cc1nn(-c2ccccc2Cl)c(C)c1CCC(=O)O | 15.4 |
| C[C@@H]1C[C@H](C(F)(F)F)n2nc(C3CCN(C(=O)C(C)(C)C)CC3)cc2N1 | 8.72 |
| Cc1cccc(CN2CCC(c3nnsc3S(C)(=O)=O)CC2)c1 | 18.9 |
| CCOC(=O)N1CCN(C(=O)c2sc(-c3ccc(F)cc3)nc2C)CC1 | 18.8 |
| CCC(NC(=O)C1CCN(S(C)(=O)=O)CC1)c1ccc(OC)c(OC)c1 (configuration not stated) | -6.53 |
| CN(C)S(=O)(=O)c1ccc(CNc2ccc(Cl)cn2)cc1 | 79.8 |
